HT1080NT lethal: qHTS for induction of synthetic lethality in tumor cells producing 2HG: qHTS for the HT-1080-NT fibrosarcoma cell line; HT-1080-NT fibrosarcoma viability, CellTiter-Glo ATP luminescence, 48 h; Potency, µM (series often up to 46.1 µM), without a hit: at the highest dose activity, negative = less viability, hits mostly cytotoxic; actives 1.6% (n = 360,000);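 further: NT is the 2HG producing partner of a matched IDH1 knockdown line; 0% = DMSO-treated cells and -100% = media-only wells without cells; nearly all actives have a fitted effect of over 55% in size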
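Toxicity toward the 2HG-producing NT line was scored as %Activity, normalised to DMSO and no-cell wells, from CellTiter-Glo luminescence after 48 hours' treatment.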
DT40 TDP1 CPT: qHTS for Inhibitors of human tyrosyl-DNA phosphodiesterase 1 (TDP1): qHTS in cells in presence of CPT | chicken DT40 Tdp1-/-;hTDP1 cells + 20 nM CPT, ATP luminescence, 48 h | Potency, µM (top dose mostly 46.2 µM), without a hit: at the highest dose activity change, negative = growth inhibition, usual class: inhibitors | actives 12% (n = 420,000) | AID 686979, 2013; further: nearly all actives have a fitted effect of over 55% in size
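Chicken DT40 Tdp1-/- cells stably complemented with human TDP1 were seeded at 400 cells/well in medium containing 20 nM camptothecin, exposed to pin-transferred compounds, and grown at 37 °C for at least 48 hr. Viability was read as ATP luminescence.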
KB-V1 cytotox: qHTS assay for MDR1-selective chemotherapeutics: Primary screen using the drug-selected MDR subline cells KB-V1 | KB-V1 MDR cells viability, CellTiter-Glo, 72 h | Potency, µM (doses to about 46.1 µM), hits mostly cytotoxic | actives 3.4% (n = 400,000) | AID 1347076, 2019; further: nearly all actives have a fitted effect of over 60% in size
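KB-V1, DMEM (no phenol red) + 10% FBS; cpd pin-transferred, titration series; 72 h, 37 degrees C; CellTiter-Glo, luminescence. Data normalized, curve-fit.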
HT1080 IDH1KD tx: qHTS for induction of synthetic lethality in tumor cells producing 2HG: qHTS for the HT-1080-IDH1KD cell line. HT-1080 IDH1 knockdown viability, ATP luminescence, 48 h. Potency, µM (series often up to 46.1 µM), for inactives: at the top dose activity, negative = toxicity, actives largely listed as cytotoxic. actives 2% (n = 360,000);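 further: 0% = DMSO wells and -100% = cell-free medium wells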
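Viability of IDH1-knockdown HT-1080 fibrosarcoma cells was assessed by CellTiter-Glo after 48 h at 37 °C with titrated compound; concentration-effect curves were classified by fit quality and response size.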
KB-3-1 cytotox: qHTS assay for MDR1-selective chemotherapeutics: Primary screen using the parental adenocarcinoma cell KB-3-1 | KB-3-1 viability, CellTiter-Glo ATP luminescence, 72 h | Potency, µM (titrated, usually from 46.1 µM), actives largely listed as cytotoxic | actives 1.4% (n = 400,000) | AID 1347075, 2019; further: nearly all actives have a fitted effect of over 60% in size
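72 h, 37 °C compound treatment of KB-3-1 parental cells; CellTiter-Glo added, 10 min, luminescence read. Data corrected against DMSO-only plates and normalized before curve fitting.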
TDP1 cell noCPT: qHTS for Inhibitors of human tyrosyl-DNA phosphodiesterase 1 (TDP1): qHTS in cells in absence of CPT | DT40 Tdp1-/- hTDP1 cells, no CPT, ATP luminescence, 48 h | Potency, µM (highest dose often 46.2 µM), for the others: at the top dose activity change, negative = growth inhibition, usual class: inhibitors | actives 15% (n = 420,000); further: nearly all actives have a fitted effect of over 55% in size
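A cellular qHTS used chicken DT40 cells lacking endogenous Tdp1 but carrying stably transfected human TDP1. Compounds were applied without camptothecin, and cell growth kinetics were judged by ATP-dependent luminescence after ≥48 hr.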
An asterisk follows results filed as active; i = inactive; u = inconclusive; x = not tested or not shown; [ ] = remark or other dose. The list is not random: actives were taken first. Their share in the collection is about 19%. The call rests on the fitted dose curve; in most records, active means well fitted curve in the direction sought with a large enough effect; inconclusive means small, poorly fitted or top-dose-only effect, or another doubt; inactive means no such curve, though single readings can be large; an effect the other way counts as inactive or inconclusive. Unless noted, on the % scale 0 is the no-effect control and ±100 the full control effect; potency means the concentration at half of the fitted maximal effect.

SMILES | HT1080NT lethal | DT40 TDP1 CPT | KB-V1 cytotox | HT1080 IDH1KD tx | KB-3-1 cytotox | TDP1 cell noCPT
Cc1ccc(C)c(NC(=O)CCc2nc3cccnc3n2Cc2cccs2)c1 | x | 18µM* | i | x | i | 21µM*
Cn1cc(C(=O)c2ccc(Cl)cc2Cl)cc1C(=O)N/N=C(\N)COc1ccc(Cl)cc1Cl | u | u | u | u | 18µM* | u
CCCCCCC1CC(CC(=O)Nc2ccc([N+](=O)[O-])cc2)C(=O)O1 (stereo not drawn) | -8% | 18µM* | u | -28% | i | u
COc1ccc(/C=N/NC(=O)c2ccccc2O)cc1COc1ccccn1 | -19% | -2% | i | -17% | i | 17%
O=C(CCNC(=O)C1CCN(S(=O)(=O)c2ccccc2)CC1)NCCc1ccc(Cl)cc1 | 12% | -14% | i | 0% | i | -8%
O=C(COC(=O)c1ccc(-c2ccc([N+](=O)[O-])cc2)o1)NC(=O)NC12CC3CC(CC(C3)C1)C2 | -1% | 16µM* | u | 5% | u | 13µM*
CCC(=O)Nc1ccccc1-c1nc2ccccc2n(C(CC)C(=O)Nc2cccc(C(C)=O)c2)c1=O (stereo not drawn) | x | u | i | x | i | u
Nc1ccccc1SC1CC(=O)N(c2ccc(Cl)c(Cl)c2)C1=O (stereo not drawn) | 0% | 26µM* | i | -10% | i | 13µM*
CCCCN(CCCC)CC(O)Cn1cc(/C=C/C(=O)c2ccccc2)c2ccccc21 (stereo not drawn) | x | 10µM* | u | x | u | 10µM*
CCOc1ccc(CCNC(=O)COC(=O)C2CC2)cc1OCC | 8% | 11% | i | 11% | i | 4%
CCOc1ccccc1OCCC(=O)N1CCN(S(=O)(=O)c2ccccc2[N+](=O)[O-])CC1 | -2%[9.24 µM] | u | i | -28% | u | u
CN(C)C1=NC[C@H](Cc2ccccc2)N1CC1CCCC1 | -6% | 15µM* | i | -9% | i | 23µM*
COc1ccc(NC(=O)CN2CCCN(S(=O)(=O)c3ccc(Br)cc3)CC2)c(OC)c1 | x | u | u | x | u | 23µM*
Oc1cc(-c2ccc(N3CCCCC3)nc2)cc2cccnc12 | x | x | u | x | 5.2µM* | x
CC(C)(C)OC(=O)N1Cc2[nH]c3ccccc3c2C[C@@H]1C(=O)O | 1% | -3% | i | 4% | i | 7%
CCN(CC)c1ccc(S(=O)(=O)N2CCOCC2)cc1NC(=O)Cn1nc(C)c([N+](=O)[O-])c1C | -1% | u | i | 1% | i | u
O=C(COc1cccc2ccccc12)N/N=C/c1ccc(Sc2nc3ccccc3s2)o1 | -11% | u | i | -13% | i | 21µM*
CCOc1ccc(Nc2cc(C)c(C#N)c3nc4ccccc4n23)cc1 | x | u | i | x | i | -28%
COc1ccc(OCC(=O)NCc2ccc3c(c2)CCN3C(=O)c2ccccc2)cc1 | x | 15µM* | x | x | x | 13µM*
O=C1CCCC2=C1C(c1ccc(O)c(O)c1)Nc1ccc3ccccc3c12 (stereo not drawn) | u | u | u | u | i | 10µM*
CC(=O)Nc1ccc(C(=O)N2c3ccccc3N=C(c3ccc4c(c3)OCO4)C2C(=O)NCc2ccccc2)cc1 (stereo not drawn) | -10% | u | u | -13% | i | u
CCOc1ccccc1NC(=O)CCc1c(C)nc2c(c(C)nn2-c2ccccc2)c1C | x | 16µM* | i | x | i | 16µM*
C=CC[C@H]1C(C(=O)OCC)=CC[C@@H](c2ccccc2)N1S(=O)(=O)c1ccc(C)cc1 | -9% | u | i | -23% | i | u
Cc1ccc(CNC(=O)CCCCn2c(=O)c3ccccc3n(Cc3c(C)cc(C)cc3C)c2=O)cc1 | x | -1% | i | x | i | -10%
COc1cc2nc(N3CCNCC3)nc(N)c2cc1OC | 0% | -88% | i | 2% | u | -107%
SMILES | HT1080NT lethal | DT40 TDP1 CPT | KB-V1 cytotox | HT1080 IDH1KD tx | KB-3-1 cytotox | TDP1 cell noCPT
CN=C1CC(SC)=C1c1ccc(C)cc1 | 3% | 16µM* | u | 2% | u | 21µM*
CCn1nc(-c2ccccc2C)nc2c(=O)n(C)c(=O)nc1-2 | x | 1µM* | u | x | u | 1µM*
COCCNc1oc(/C=C/c2ccc(F)cc2)nc1C#N | x | 4% | x | x | x | -23%
c1ccc2c(c1)ncn2CCC1CCCCC1 | -13% | 26µM* | u | -2% | i | 21µM*
Cc1ccc(S(=O)(=O)N2CCN(C(=O)Cc3ccc(S(=O)(=O)N4CCOCC4)s3)CC2)cc1 | -3% | -19% | i | -4% | i | -19%
O=C(Nc1ccc(C(F)(F)F)cc1)c1cnc(N2CCN(c3ccccn3)CC2)c2ccccc12 | 4% | 21µM* | i | 4% | i | u
Cc1ccc(C)c(N(C(=O)c2snc(C(N)=O)c2N)C(C(=O)NCC2CCCO2)c2cccs2)c1 (stereo not drawn) | -11% | 7.3µM* | i | 1% | i | 8.2µM*
O=C(Cc1c(F)cccc1Cl)Nc1ccccc1C(=O)N1CCCCC1 | 6% | -7% | u | 4% | i | -20%
CC(=O)c1cccc(NC(=O)c2c(N3CCCC3=O)c3cc(F)ccc3n2C)c1 | x | x | u | x | i | x
Cc1ccccc1NS(=O)(=O)c1ccc(C(=O)N2CCN(c3ccccc3O)CC2)cc1 | 3% | 12µM* | x | 8% | x | 15µM*
COc1cc(OC)cc(-c2nc3n(n2)C(c2ccccc2F)C(C(=O)Nc2cccnc2)=C(C)N3)c1 (stereo not drawn) | x | u | u | x | i | u
COc1ccc2[nH]cc(C(=O)CCl)c2c1 | 5.8µM* | 3.3µM* | u | 7.3µM* | 12µM* | 4.1µM*
COc1ccc(Oc2ccc(/C=N/NC(=O)c3cccnc3)cc2[N+](=O)[O-])cc1 | u | u | i | u | i | 21µM*
Cc1cn(C)c(CC(=O)N2CCN(c3ccc(F)cc3)CC2)c1C(=O)O | x | 4% | i | x | i | -4%
Cc1c(/C=N/NC(N)=O)c2ccccn2c1C(=O)c1ccc(F)cc1 | -15% | u | 18µM* | -28% | i | 9.2µM*
O=C1CCCC2=C1C(c1ccsc1)CC(=O)N2c1ccccc1F (stereo not drawn) | -9% | 0% | i | -7% | i | -9%
O=C(Cn1c(=O)n2nc(-c3cccc(F)c3)nc2c2ccccc21)N1CCN(c2ccccc2F)CC1 | x | -12% | i | x | i | u
CCCS(=O)(=O)NC(=O)C1(C)CCCN(C(=O)c2ccc(OC)cc2)C1 (stereo not drawn) | 24% | -4% | i | 15% | i | 9%
C[C@H]1CN([C@@H](C)CO)S(=O)(=O)c2ccc(Br)cc2O[C@@H]1CN(C)C(=O)CCN1CCCCC1 | 1% | -13% | i | 8% | i | 6%

Source: PubChem (National Center for Advancing Translational Sciences (NCATS))
